# Many of the other results were omitted from the sample, so the strongest signals are more common in it than they were.
# Experiments:
# Experiment in all cases: glycan array binding signal (z-score within array); higher = stronger binding
# Settings in all cases: glycan notation: IUPAC condensed, linker removed
# [1] = test system: Fuc(a1-3)[Gal(b1-4)]GlcNAc(b1-6)GalNAc
# Outline: (§1)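 The Consortium for Functional Glycomics database supplied 3228 glycan arrays, of which those lacking an available protein sequence were dropped. The binding signal, a within-array Z-score, was averaged across arrays of the same protein sequence and across linkers. Negative scores can be read as non-binding.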
# [2] = test system: Fuc(a1-3)[Gal(b1-4)]GlcNAc6S
# Outline: as §1
# [3] = test system: Gal(a1-3)Gal(b1-4)GlcNAc(b1-2)Man(a1-3)[Gal(a1-3)Gal(b1-4)GlcNAc(b1-2)Man(a1-6)]Man(b1-4)GlcNAc(b1-4)GlcNAc
# Outline: as §1
# [4] = test system: Fuc(a1-3)[Gal(b1-4)]GlcNAc
# Outline: as §1
# [5] = test system: Fuc(b1-3)GlcNAc
# Outline: as §1
# [6] = test system: Fuc(a1-3)[Gal(b1-4)]GlcNAc(b1-4)Gal(b1-4)[Fuc(a1-3)]GlcNAc
# Outline: as §1
# [7] = test system: Fuc(a1-4)GlcNAc
# Outline: as §1
# [8] = test system: Gal(a1-3)Gal(b1-3)GlcNAc
# Outline: as §1
# [9] = test system: Fuc(a1-3)[Gal(b1-4)]GlcNAc(b1-3)Gal(b1-3)[Fuc(a1-4)]GlcNAc
# Outline: as §1
# [10] = test system: Fuc(a1-3)[Gal(b1-4)]GlcNAc(b1-4)Gal(b1-4)[Fuc(a1-3)]GlcNAc(b1-4)Gal(b1-4)[Fuc(a1-3)]GlcNAc
# Outline: as §1
# [11] = test system: Gal(a1-3)Gal(b1-3)Glc
# Outline: as §1
# [12] = test system: Fuc(a1-3)[Gal3S(b1-4)]Glc6S
# Outline: as §1
# [13] = test system: Gal(a1-3)Gal(b1-3)[Fuc(a1-4)]GlcNAc(b1-2)Man(a1-3)[Gal(a1-3)Gal(b1-3)[Fuc(a1-4)]GlcNAc(b1-2)Man(a1-6)]Man(b1-4)GlcNAc(b1-4)GlcNAc
# Outline: as §1
# [14] = test system: Fuc(a1-3)[Gal(b1-4)]GlcNAc(b1-3)Gal(b1-4)[Fuc(a1-3)]GlcNAc
# Outline: as §1
# [15] = test system: Gal(a1-2)Gal
# Outline: as §1
# [16] = test system: Fuc(a1-3)[Gal(b1-4)]GlcNAc(b1-6)[Gal(b1-3)GlcNAc(b1-3)]Gal(b1-4)Glc
# Outline: as §1
# [17] = test system: Fuc(a1-3)[Neu5Ac(a2-3)]Gal(b1-4)GlcNAc(b1-3)GalNAc
# Outline: as §1
# [18] = test system: Gal(a1-3)Gal(b1-3)GlcNAc(b1-2)Man(a1-3)[Gal(a1-3)Gal(b1-3)GlcNAc(b1-2)Man(a1-6)]Man(b1-4)GlcNAc(b1-4)GlcNAc
# Outline: as §1
# [19] = test system: Gal(a1-3)Gal(b1-3)GlcNAc(b1-3)GalNAc
# Outline: as §1
# [20] = test system: Fuc(a1-3)[Gal(b1-4)]GlcNAc(b1-3)Gal(b1-4)[Fuc(a1-3)]GlcNAc(b1-3)Gal(b1-4)[Fuc(a1-3)]GlcNAc
# Outline: as §1
# Chain of SRLC (Mus musculus), Q8VIF6 (Q8VIF6 other isoform, or with tags, fused parts or gaps): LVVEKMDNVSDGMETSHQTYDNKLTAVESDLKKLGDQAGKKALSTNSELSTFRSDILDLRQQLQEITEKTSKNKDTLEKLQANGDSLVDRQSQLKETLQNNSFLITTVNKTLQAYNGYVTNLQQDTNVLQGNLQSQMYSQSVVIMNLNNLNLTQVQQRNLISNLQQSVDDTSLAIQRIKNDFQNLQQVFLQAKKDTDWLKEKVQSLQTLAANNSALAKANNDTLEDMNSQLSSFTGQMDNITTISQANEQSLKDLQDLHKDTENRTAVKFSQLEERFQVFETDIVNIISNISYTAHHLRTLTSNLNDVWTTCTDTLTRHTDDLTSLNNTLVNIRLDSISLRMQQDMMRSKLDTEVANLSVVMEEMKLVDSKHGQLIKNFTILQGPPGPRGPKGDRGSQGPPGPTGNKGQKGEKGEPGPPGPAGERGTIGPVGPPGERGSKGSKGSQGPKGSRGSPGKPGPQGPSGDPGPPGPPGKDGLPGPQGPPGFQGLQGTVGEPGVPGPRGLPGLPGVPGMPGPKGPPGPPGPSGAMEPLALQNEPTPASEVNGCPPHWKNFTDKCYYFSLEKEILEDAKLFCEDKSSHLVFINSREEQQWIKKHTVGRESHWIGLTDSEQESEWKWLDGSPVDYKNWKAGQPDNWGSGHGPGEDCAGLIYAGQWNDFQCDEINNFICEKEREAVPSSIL
# Chain of PILRb (Mus musculus), Q2YSF2 (Q2YSF2 entry or part of it): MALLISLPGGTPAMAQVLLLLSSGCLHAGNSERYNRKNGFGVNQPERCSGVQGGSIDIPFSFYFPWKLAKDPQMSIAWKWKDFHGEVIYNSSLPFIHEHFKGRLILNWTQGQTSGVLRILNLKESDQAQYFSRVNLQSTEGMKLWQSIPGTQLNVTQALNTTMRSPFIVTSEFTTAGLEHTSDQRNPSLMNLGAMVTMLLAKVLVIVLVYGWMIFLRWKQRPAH
# Chain of Aggrecan (Rattus norvegicus), NP_071526 (chain, as listed by the source): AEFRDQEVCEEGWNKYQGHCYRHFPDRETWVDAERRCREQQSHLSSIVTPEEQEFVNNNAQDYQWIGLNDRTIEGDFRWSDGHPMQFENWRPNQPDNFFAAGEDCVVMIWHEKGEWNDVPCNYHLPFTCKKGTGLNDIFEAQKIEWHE
# Chain of C3b (Homo sapiens), P01024 (P01024 23-667): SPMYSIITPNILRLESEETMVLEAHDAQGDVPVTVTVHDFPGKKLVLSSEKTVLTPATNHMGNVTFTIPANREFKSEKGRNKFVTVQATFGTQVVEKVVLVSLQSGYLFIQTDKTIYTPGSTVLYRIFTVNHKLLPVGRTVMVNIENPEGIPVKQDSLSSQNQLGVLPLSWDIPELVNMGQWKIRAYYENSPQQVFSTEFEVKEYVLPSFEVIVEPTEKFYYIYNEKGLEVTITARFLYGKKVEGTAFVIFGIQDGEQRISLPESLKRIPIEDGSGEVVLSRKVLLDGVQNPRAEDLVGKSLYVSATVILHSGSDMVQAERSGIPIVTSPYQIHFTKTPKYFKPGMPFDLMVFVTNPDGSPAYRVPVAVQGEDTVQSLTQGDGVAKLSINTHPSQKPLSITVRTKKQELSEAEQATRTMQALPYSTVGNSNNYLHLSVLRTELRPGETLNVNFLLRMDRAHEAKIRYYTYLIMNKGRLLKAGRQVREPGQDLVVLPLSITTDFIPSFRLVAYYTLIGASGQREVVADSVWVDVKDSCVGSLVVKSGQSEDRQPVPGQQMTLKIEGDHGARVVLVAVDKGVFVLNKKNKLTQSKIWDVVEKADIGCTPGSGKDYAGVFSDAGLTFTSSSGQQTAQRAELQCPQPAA
# Chain of Avaren (Actinomycete K97) (chain, as listed by the source): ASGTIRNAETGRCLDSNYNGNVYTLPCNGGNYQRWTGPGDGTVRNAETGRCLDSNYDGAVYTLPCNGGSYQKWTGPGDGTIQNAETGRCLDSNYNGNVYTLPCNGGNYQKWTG
# Chain of CHT (Homo sapiens) (chain, as listed by the source): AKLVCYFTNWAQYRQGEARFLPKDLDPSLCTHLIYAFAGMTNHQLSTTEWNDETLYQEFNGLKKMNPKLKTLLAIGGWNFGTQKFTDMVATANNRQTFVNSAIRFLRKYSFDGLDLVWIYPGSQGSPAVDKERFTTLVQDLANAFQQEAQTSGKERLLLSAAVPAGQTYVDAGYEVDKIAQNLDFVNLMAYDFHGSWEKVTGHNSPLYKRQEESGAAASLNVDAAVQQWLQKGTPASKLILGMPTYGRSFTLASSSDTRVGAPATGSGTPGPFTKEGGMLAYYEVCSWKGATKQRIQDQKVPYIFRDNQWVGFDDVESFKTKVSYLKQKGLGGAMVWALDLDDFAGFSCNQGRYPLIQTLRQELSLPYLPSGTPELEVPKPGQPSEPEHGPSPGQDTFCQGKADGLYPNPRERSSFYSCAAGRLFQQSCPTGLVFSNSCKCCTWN
# Chain of Neurocan (Homo sapiens), O14594 (O14594 other isoform, or with tags, fused parts or gaps): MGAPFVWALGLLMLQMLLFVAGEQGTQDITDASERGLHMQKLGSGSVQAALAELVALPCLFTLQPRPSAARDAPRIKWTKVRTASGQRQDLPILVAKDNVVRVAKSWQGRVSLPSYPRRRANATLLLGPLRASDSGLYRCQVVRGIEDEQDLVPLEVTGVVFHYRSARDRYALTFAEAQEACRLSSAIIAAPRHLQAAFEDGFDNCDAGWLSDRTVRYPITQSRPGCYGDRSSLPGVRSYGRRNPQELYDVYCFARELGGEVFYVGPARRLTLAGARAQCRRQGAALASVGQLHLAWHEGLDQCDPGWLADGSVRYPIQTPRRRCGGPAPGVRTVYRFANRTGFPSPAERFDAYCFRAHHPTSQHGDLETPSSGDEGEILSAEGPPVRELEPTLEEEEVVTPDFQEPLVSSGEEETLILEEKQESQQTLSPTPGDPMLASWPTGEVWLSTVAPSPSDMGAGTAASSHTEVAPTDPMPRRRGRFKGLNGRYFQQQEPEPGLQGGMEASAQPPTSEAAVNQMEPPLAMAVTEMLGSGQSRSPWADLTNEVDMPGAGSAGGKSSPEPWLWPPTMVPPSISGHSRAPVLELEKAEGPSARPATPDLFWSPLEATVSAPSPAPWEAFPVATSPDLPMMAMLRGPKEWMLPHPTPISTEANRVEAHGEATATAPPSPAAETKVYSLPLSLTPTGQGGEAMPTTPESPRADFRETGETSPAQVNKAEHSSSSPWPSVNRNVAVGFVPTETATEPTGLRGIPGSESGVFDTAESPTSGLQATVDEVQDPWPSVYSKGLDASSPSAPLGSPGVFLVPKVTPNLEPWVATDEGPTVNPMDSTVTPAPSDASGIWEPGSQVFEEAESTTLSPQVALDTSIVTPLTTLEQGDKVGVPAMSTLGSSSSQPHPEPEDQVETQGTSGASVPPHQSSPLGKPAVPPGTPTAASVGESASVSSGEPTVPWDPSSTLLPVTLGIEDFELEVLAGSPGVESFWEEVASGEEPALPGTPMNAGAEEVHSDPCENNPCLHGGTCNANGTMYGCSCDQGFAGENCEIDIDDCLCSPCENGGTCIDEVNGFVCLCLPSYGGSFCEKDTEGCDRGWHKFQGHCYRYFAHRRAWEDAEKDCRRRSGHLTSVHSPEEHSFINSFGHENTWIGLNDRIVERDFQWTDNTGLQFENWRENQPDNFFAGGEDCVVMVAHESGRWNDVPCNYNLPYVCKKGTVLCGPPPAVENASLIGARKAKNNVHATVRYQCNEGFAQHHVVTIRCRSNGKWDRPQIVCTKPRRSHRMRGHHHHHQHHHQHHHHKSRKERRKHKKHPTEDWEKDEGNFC
# Chain of Regenerating Gene IV (Homo sapiens), Q9BYZ8 (Q9BYZ8 whole entry, looked up): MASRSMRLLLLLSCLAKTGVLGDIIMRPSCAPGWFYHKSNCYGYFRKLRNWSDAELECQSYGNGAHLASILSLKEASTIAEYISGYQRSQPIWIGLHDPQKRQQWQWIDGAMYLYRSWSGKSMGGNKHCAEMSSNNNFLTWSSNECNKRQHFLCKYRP
# Chain of CHI3L1 (Homo sapiens), P36222 (P36222 whole entry): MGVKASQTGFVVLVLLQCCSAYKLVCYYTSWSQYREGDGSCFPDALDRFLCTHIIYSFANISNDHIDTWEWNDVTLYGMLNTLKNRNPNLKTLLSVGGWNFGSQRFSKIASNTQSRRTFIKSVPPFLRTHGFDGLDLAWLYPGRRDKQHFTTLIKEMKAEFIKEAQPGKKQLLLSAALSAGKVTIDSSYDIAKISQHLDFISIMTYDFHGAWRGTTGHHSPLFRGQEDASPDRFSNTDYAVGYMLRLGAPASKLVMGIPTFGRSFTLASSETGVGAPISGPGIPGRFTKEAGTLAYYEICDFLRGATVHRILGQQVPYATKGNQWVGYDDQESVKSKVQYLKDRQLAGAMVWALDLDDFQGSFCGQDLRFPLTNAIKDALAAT
# Chain of wLAT-1A (Homo sapiens), Q01650 (Q01650 whole entry): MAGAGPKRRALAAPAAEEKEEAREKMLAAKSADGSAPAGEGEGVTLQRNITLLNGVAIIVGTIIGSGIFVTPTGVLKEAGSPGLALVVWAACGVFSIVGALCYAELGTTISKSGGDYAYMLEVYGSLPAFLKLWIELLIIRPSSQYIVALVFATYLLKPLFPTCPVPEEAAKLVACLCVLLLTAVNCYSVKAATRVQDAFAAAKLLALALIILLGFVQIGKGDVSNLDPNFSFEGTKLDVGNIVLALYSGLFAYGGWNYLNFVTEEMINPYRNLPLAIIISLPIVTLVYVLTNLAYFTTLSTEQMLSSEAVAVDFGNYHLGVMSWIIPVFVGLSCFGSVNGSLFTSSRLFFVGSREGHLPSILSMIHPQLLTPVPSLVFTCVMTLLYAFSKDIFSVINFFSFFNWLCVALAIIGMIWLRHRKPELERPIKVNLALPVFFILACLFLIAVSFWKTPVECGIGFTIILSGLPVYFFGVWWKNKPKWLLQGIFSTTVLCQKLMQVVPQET
substance,measurement,setting,value
Avaren (Actinomycete K97),glycan array binding signal (z-score),[1],-0.094
same,glycan array binding signal (z-score),[2],-0.109
same,glycan array binding signal (z-score),[3],-0.106
CHT (Homo sapiens),glycan array binding signal (z-score),"[4]; mutation: D138V, E140I",-0.176
same,glycan array binding signal (z-score),"[5]; mutation: D138V, E140I",-0.132
"C3b (Homo sapiens), P01024",glycan array binding signal (z-score),[6],-0.595
same,glycan array binding signal (z-score),[7],3.19
same,glycan array binding signal (z-score),[8],1.35
"SRLC (Mus musculus), Q8VIF6",glycan array binding signal (z-score),[9],4.31
same,glycan array binding signal (z-score),[10],7.13
same,glycan array binding signal (z-score),[6],4.46
same,glycan array binding signal (z-score),[4],6.98
same,glycan array binding signal (z-score),[11],-0.234
"wLAT-1A (Homo sapiens), Q01650",glycan array binding signal (z-score),[12],3.91
MpAFP RI GFP (Marinomonas primoryensis),glycan array binding signal (z-score),[13],2.56
"Siglec-8 (Homo sapiens), Q9NYZ4",glycan array binding signal (z-score),[14],-0.046
same,glycan array binding signal (z-score),[1],-0.063
same,glycan array binding signal (z-score),[2]; mutation: R125K,5.35
same,glycan array binding signal (z-score),[4]; mutation: R125K,-0.361
same,glycan array binding signal (z-score),[7]; mutation: R125K,2.97
"CHI3L1 (Homo sapiens), P36222",glycan array binding signal (z-score),[9],-0.081
same,glycan array binding signal (z-score),[15],-0.025
"Neurocan (Homo sapiens), O14594",glycan array binding signal (z-score),[16],2.26
same,glycan array binding signal (z-score),[5],-0.101
"Regenerating Gene IV (Homo sapiens), Q9BYZ8",glycan array binding signal (z-score),[2],-0.14
same,glycan array binding signal (z-score),[15],6.89
"Aggrecan (Rattus norvegicus), NP_071526",glycan array binding signal (z-score),[17],0.658
same,glycan array binding signal (z-score),[15],-0.066
same,glycan array binding signal (z-score),[8],-0.05
"PILRb (Mus musculus), Q2YSF2",glycan array binding signal (z-score),[12],-0.626
same,glycan array binding signal (z-score),[18],6.25
same,glycan array binding signal (z-score),[19],-0.312
"HARE (Homo sapiens), Q8WWQ8",glycan array binding signal (z-score),[20],0.285

# From the supplement of paper PMC8728848
